# MBNL1 CUG block – qHTS Assay for Inhibitors of MBNL1-poly(CUG) RNA binding; Potency, µM (highest dose often 57.5 µM), for inactives: at the highest dose activity change, negative = inhibition, most hits filed as inhibitors; Muscleblind-like protein 1 (Homo sapiens), Q9NR56; TR-FRET MBNL1-His/biotin-(CUG)12 binding, 665/545 ratio; 0.036% of 280,000 active; AID 2675, 2010; active = well fitted inhibition curve with a large enough effect in the signal ratio, with a control signal flat, not every such curve was filed as active; inconclusive = small, poorly fitted or top-dose-only effect, or effect the other way, or a change in a side signal; inactive = no such curve, though single readings can be large or run the other way; the % refers to the signal ratio; also: potency is read from the fitted curve at half-maximal effect; % is scaled to controls: 0 for no effect and ±100 for the full control effect
# Target sequence (Q9NR56 whole entry, looked up): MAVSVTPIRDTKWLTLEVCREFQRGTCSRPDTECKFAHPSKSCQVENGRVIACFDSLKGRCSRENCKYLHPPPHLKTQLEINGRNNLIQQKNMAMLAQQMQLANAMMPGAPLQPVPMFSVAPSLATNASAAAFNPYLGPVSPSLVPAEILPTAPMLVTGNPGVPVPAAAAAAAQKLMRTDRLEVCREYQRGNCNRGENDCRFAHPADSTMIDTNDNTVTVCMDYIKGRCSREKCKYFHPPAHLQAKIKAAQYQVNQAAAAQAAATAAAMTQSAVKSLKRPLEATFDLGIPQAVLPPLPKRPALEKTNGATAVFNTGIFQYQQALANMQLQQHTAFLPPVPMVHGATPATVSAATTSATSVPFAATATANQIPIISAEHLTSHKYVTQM
#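 Ratiometric TR-FRET (665 over 545 nm, excitation 340 nm) tracks disruption of MBNL1-His/biotin-(CUG)12 complex after 60 min at room temperature, with compounds at 92 nM to 58 uM final.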
# KCNH2 WT inh – qHTS for Inhibitors of KCHN2 3.1: Wildtype qHTS | activity change, % at 1.84 µM | U2OS, BacMam KCNH2, thallium flux FluxOr; active compounds read low | Voltage-gated inwardly rectifying potassium channel KCNH2 (Homo sapiens), Q12809 | 0.37% of 340,000 active;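 active = maximum activity change below -70%; inconclusive = maximum activity change between -70% and -50%; inactive = maximum activity change above -50%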; also: % is scaled to controls: 0 for no effect and ±100 for the full control effect
#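 U2OS cells were transduced with wild-type KCNH2 virus (2.03 x 10^8 / mL) for 4 h at room temperature, then cultured overnight at 37 C. Thallium flux was read with FluxOr dye. Rate constants were normalized to DMSO controls.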
# PLK1 PBD inh – qHTS for Inhibitors of PLK1-PDB (polo-like kinase 1 - polo-box domain): Primary Screen; Plk1 PBD binding of FITC phosphopeptide, fluorescence polarization; Potency, µM, without a hit: max response, negative = inhibition, actives largely listed as inhibitors; 2.8% of 360,000 active; AID 720504, 2013; also: potency is read from the fitted curve at half-maximal effect; series mostly up to about 57 µM; % is scaled to controls: 0 for no effect and ±100 for the full control effect; nearly all actives have a fitted effect of over 65% in size
# VDR inh – Inhibitors of the vitamin D receptor (VDR): qHTS; Vitamin D3 receptor (Homo sapiens), P11473; VDR-SRC2-3 peptide fluorescence polarization, 2 h; Potency, µM, inactives show max response, negative = inhibition, hits mostly inhibitors; 0.93% of 400,000 active; also: potency is read from the fitted curve at half-maximal effect; % is scaled to controls: 0 for no effect and ±100 for the full control effect
#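 VDR–SRC2-3 interaction, FP format. Cmpds 23 nl via pintool, brief spin, 2 h ambient incubation.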
# CBFb RUNX1 block – qHTS Assay for Compounds Blocking the Interaction Between CBF-beta and RUNX1 for the Treatment of Acute Myeloid Leukemia; AlphaScreen CBFb-His/RUNX1-biotin binding, biochemical; Potency, µM (highest dose often 59.8 µM), inactives show at the highest dose activity, negative = inhibition, actives largely listed as inhibitors; Runt-related transcription factor 1 (Homo sapiens) + Core-binding factor subunit beta …; 230,000 tested, under 10 active; also: % of control where 0% means no effect
#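 CBFb-His/RUNX1-biotin, 30 nM each, preincubated 20 min RT; compound 15 min RT; Ni + streptavidin beads 50 ng each, 90 min RT; AlphaScreen read.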
# KCNH2 3.1 block – qHTS for Inhibitors of KCHN2 3.1: Mutant qHTS | Potassium voltage-gated channel subfamily H member 2, brain isoform KCNH2 3.1 (human) | U2OS KCNH2 3.1, thallium flux FluxOr; active compounds read low | activity change, % (tested at about 1.8 µM) | 0.95% of 340,000 active | AID 720553, 2013;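 active = maximum activity change below -70%; inconclusive = maximum activity change from -70% to -50%; inactive = maximum activity change above -50%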;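 also: thallium influx rate constant from kinetic fluorescence after stimulation buffer; % is scaled to controls: 0 for no effect and ±100 for the full control effect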
#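 We transduce U2OS cells with the mutant 3.1 virus, culture them overnight, load FluxOr with Red40 quencher for 45 min, then add stimulation buffer and read kinetically for 2 min to derive a normalized rate constant.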
# The depositor's hits bear a star; ? = inconclusive; · = no result given; ! = a repeat was not active. In the library only some 3.8% were active in any assay of this set; here they are far more common. Unless noted, calls follow the shape of the dose curve; as a rule, active = well fitted curve in the direction sought with a large enough effect; inconclusive = small, poorly fitted or top-dose-only effect, or another doubt; inactive = no such curve, though single readings can be large; an effect the other way counts as inactive or inconclusive.
SMILES,MBNL1 CUG block,KCNH2 WT inh,PLK1 PBD inh,VDR inh,CBFb RUNX1 block,KCNH2 3.1 block
COc1cccc(/C=C2/SC(=S)N(CC(=O)NNC(=O)c3ccccc3OC)C2=O)c1,0.2%,-3.5,-0.3%,-11.7%,·,6.4
COc1ccccc1/C=C1/C(=O)N(c2ccccc2)N=C1C,-8.7%,-18.1,2.67µM*,?,·,31.8
COc1ccc(CCn2c(=O)c3cccnc3n(CC(=O)Nc3ccc(C)cc3C)c2=O)cc1OC,·,·,·,-7.3%,·,·
Cc1c(Cl)ccc2c(C(=O)O)cc(-c3ccccc3)nc12,5.2%,-10.5,23.8µM*,-17.9%,9.2%,-7.0
COC(=O)C1=C(C)NC(C)=C(C(=O)OCCN2CCN(C(c3ccccc3)c3ccccc3)CC2)C1c1cccc([N+](=O)[O-])c1 (centres undefined),·,·,·,-21.3%,·,·
CC(=O)Nc1ccc(S(=O)(=O)NCCOc2ccc(Cl)cc2C)cc1,16.5%,-120.2*,-5.5%,8.5%,9.6%,-190.4*
CC(=O)Nc1ccc(C(=O)NCCCOC(C)C)cc1,-6.4%,-0.5,-4.6%,-5.7%,9.4%,-13.0
Cc1cccc(N2C(=O)C(O)=C(C(=O)c3cccs3)C2c2ccc(F)cc2)n1 (centres undefined),37.3%,-226.8*,-9.6%,-8.3%,6.5%,-21.3
O=C(N/N=C/c1cccc(F)c1)c1cc(-c2ccco2)nc2ccccc12,-2.1%,-4.9,10.6µM*,-5.6%,·,3.3
CC(C)C[C@H](N)c1nnc(S(=O)(=O)Cc2cccc(F)c2)o1,-3.9%,22.9,?,17.8µM*,2.8%,6.9
CCC(C)N(C(=O)CSc1nc(C)nc2ccccc12)C1CCS(=O)(=O)C1 (centres undefined),·,-6.5,3.8%,-15.4%,·,-15.4
O=C(c1ccc(F)cc1F)N1CCCC(c2nc(-c3ccc(F)cc3)no2)C1 (centres undefined),-7.8%,-5.9,-11.0%,23.4%,·,-12.9
Cc1c(C(=O)N2CCCCCC2)c(S(=O)(=O)NCc2ccccc2)c(C)n1C,·,·,·,2.6%,·,·
C=C1C(=O)O[C@@H]2[C@H]3O[C@]3(C)CCC=C(C)CC[C@@H]12,·,·,·,35.5µM*!,2.0%,·
O=C1CN(C(=O)Cc2ccc(F)cc2)C(c2ccccc2)c2cc(Br)ccc2N1 (centres undefined),·,·,·,-4.3%,·,·
COc1ccc(NC(=O)CCCc2nnc3n(C(C)C)c(=O)c4sccc4n23)cc1Cl,·,·,·,14.7%,·,·
Cc1c(C=O)c2ccccc2n1CC(=O)NCc1ccc2c(c1)OCO2,0.3%,-2.5,-3.0%,-6.9%,0.3%,-389.7*
O=[N+]([O-])c1ccc(-c2ccc(S(=O)(=O)NCCN3CCCC3)cc2)cc1,?,5.9,-2.2%,-14.4%,-23.6%,-89.9*
CCCCN(CCCC)/C(N)=N/c1nc(C)cc(C)n1,1.1%,17.5,-1.2%,17.1%,3.7%,-10.1
CCOC(=O)c1ccc(OCC2c3cc(OC)c(OC)cc3CCN2C(=O)Cc2ccc(OC)c(OC)c2)cc1 (centres undefined),·,·,·,2.5%,·,·
CC1(C)CC2CN(C(=O)Cc3ccccc3)C(C)(C2)C1 (centres undefined),-8.4%,·,21.2µM*,-10.4%,3.5%,-5.9
O=C(Cn1cnc2scc(-c3ccc(F)cc3)c2c1=O)N1CCOCC1,-5.5%,6.4,2.3%,9.1%,4.4%,-6.3
O=C(CBr)c1ccc([N+](=O)[O-])c(CS(=O)(=O)c2ccc(Cl)cc2)c1,?,-1.8,-23.0%,35.5µM*,·,-6.9
COc1ccc(NC(=O)Cn2cnc3sc(C)c(S(=O)(=O)N4CCN(C)CC4)c3c2=O)cc1Cl,·,·,·,-6.4%,·,·
CCCCNc1c(-c2ccc(SC3CCCCC3)c(OC)c2)nc2ccc(Cl)cn12,·,-29.4,2.1%,-27.5%,·,-97.4*
SMILES,MBNL1 CUG block,KCNH2 WT inh,PLK1 PBD inh,VDR inh,CBFb RUNX1 block,KCNH2 3.1 block
CCOC(=O)c1ccc(NC(=O)COc2ccc(S(=O)(=O)NC(C)CC)cc2)cc1 (centres undefined),-5.8%,2.4,-3.6%,6.5%,-2.4%,1.6
COc1cccc(C2CC(c3ccc(Cl)cc3)n3nc(N)nc3N2)c1 (centres undefined),-1.2%,-0.4,21.2µM*,?,-1.4%,-6.1
CCCn1c(N2CCN(Cc3ccc(Cl)cc3)CC2)nc2ccccc21,2.4%,-20.8,4.4%,-10.9%,12.6%,-79.0*
Cc1cccc(OCC(=O)N/N=C2/SCC(=O)N2Cc2ccco2)c1,0.7%,12.4,10.6µM*,-28.9%,-3.5%,11.0
O=C(O)c1cc(-c2ccco2)nc2ccc(Br)cc12,30.6%,-0.4,4.23µM*!,20µM*!,-12.9%,-14.1
CSCC[C@H](NC(=O)[C@H](CC(C)C)NC(=O)CNC(=O)[C@H](Cc1ccccc1)NC(=O)[C@H](Cc1ccccc1)NC(=O)[C@H](CCC(N)=O)NC(=O)[C@H](CCC(N)=O)NC(=O)[C@@H]1CCCN1C(=O)[C@H](CCCCN)NC(=O)[C@@H]1CCCN1C(=O)[C@@H](N)CCCN=C(N)N)C(N)=O,·,·,·,-6.4%,7.8%,·
COc1ccc(CCNC(=O)CCc2c(C)c3cc4c(C)coc4c(C)c3oc2=O)cc1OC,·,·,·,8.5%,·,·
COc1ccc(NC(=O)c2ccc3c(c2)c(C)c(C)n3Cc2ccc(F)cc2)c(OC)c1,·,·,·,4.5%,·,·
CNc1cc(C)c(C#N)c2nc3ccccc3n12,11.6%,-6.8,-1.5%,-6.6%,·,10.0
COc1cc2nc(C3CCC3)n(NC(=O)C3CCC(OC)CC3)c(=O)c2cc1OC (centres undefined),2.7%,-5.8,-6.0%,4.8%,1.8%,0.7
CC(=O)Oc1cc(C)c(OC(C)=O)c2ccccc12,·,·,·,1.6%,·,·
c1ccc2c(c1)OCCOCCOCCOCCO2,·,·,·,-0.3%,1.5%,·
Cc1ccc(NC(=O)CN2C(=O)NC(Cc3c[nH]c4ccccc34)C2=O)cc1 (centres undefined),·,-25.7,-14.1%,1.7%,·,-100.6*
Cc1ccc(C)c(-n2c3nc(=O)[nH]c(=O)c-3cc3c(C)nn(-c4ccccc4)c32)c1,·,·,·,6.8%,·,·
CC1(c2ccc(OCC#N)cc2)C=C(c2ccc(OCC#N)cc2)n2nc(C(F)(F)F)nc2N1 (centres undefined),·,-6.7,-2.9%,-18.5%,-25.2%,-106.3*
CC(=O)O[C@H]1Cc2ccccc2N(C(N)=O)c2ccccc21,·,·,·,7.4%,2.2%,·

# Compound activity as filed in PubChem.
